According to PubChem BioAssay AID1159580 (chemical genetic matrix, 2015):
“And” between values parts separate entries of the source, which are not always exact repeats. Identical values can stand only once. Screen size: about 5,500 compounds; about 2,000 (36%) were called active. About 18% were inconclusive and are not listed. Cut-off read from the data, not from the text of the source: active = normalized growth mostly below about 0.91 (no sharp cut-off); inconclusive = no clear call, values can overlap the other calls; inactive = mostly above about 0.92. The list shows a part of the results.

Assay: chemical genetic growth profiling, strain panel (AID 1159580);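 note: tested at 20 µM; growth read once vehicle control cultures reached saturation at 30 °C; 1 = growth at the plate median or of vehicle wells; lower values mean less growth of the strain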
Conditions: S. cerevisiae deletion strains, growth OD

Measured: normalized growth

CNCCCN1c2ccccc2CCc2ccccc21
inactive: locus YAL013W, strain DEP1, stronger effect = lower value 0.993 | locus YAL021C, strain ccr4, stronger effect = lower value 1 | locus YAL026C, strain drs2, stronger effect = lower value 0.985 | locus YAL030W, strain snc1, stronger effect = lower value 1.03 | locus YAL040C, strain CLN3, stronger effect = lower value 1 | locus YBL061C, strain skt5, stronger effect = lower value 1.02 | locus YBR009C, strain hhf1, stronger effect = lower value 0.972 | locus YBR021W, strain FUR4, stronger effect = lower value 1 | locus YBR023C, strain chs3, stronger effect = lower value 1.02 | locus YBR171W, strain sec66, stronger effect = lower value 1.03 | locus YBR229C, strain ROT2, stronger effect = lower value 1.01 | locus YBR231C, strain swc5, stronger effect = lower value 1.02 | locus YBR279W, strain paf1, stronger effect = lower value 0.996 | locus YCL011C, strain gbp2, stronger effect = lower value 0.994 | locus YCL016C, strain dcc1, stronger effect = lower value 0.988 | locus YCL029C, strain bik1, stronger effect = lower value 1 | locus YCL061C, strain MRC1 (second series), stronger effect = lower value 0.994 | locus YCL061C, strain MRC1, stronger effect = lower value 1.04 | locus YCL069W, strain vba3, stronger effect = lower value 1.02 | locus YCR088W, strain abp1, stronger effect = lower value 1.02 | locus YDL005C, strain med2, stronger effect = lower value 1.03 | locus YDL035C, strain GPR1, stronger effect = lower value 1.02 | locus YDL040C, strain nat1, stronger effect = lower value 1.02 | locus YDL074C, strain BRE1, stronger effect = lower value 1 | locus YDL101C, strain DUN1, stronger effect = lower value 1 | locus YDL134C, strain PPH21, stronger effect = lower value 1.02 | locus YDL185W, strain tfp1, stronger effect = lower value 1 | locus YDL192W, strain arf1, stronger effect = lower value 0.997 | locus YDR001C, strain nth1, stronger effect = lower value 1.02 | locus YDR069C, strain doa4, stronger effect = lower value 1.05 | locus YDR101C, strain arx1, stronger effect = lower value 1.01 | locus YDR137W, strain rgp1, stronger effect = lower value 1.1 | locus YDR150W, strain NUM1, stronger effect = lower value 1.01 | locus YDR159W, strain sac3, stronger effect = lower value 0.987 | locus YDR162C, strain NBP2, stronger effect = lower value 1.02 | locus YDR195W, strain ref2 1.07 | locus YDR297W, strain sur2, stronger effect = lower value 1.03 | locus YDR318W, strain mcm21, stronger effect = lower value 0.993 | locus YDR334W, strain swr1, stronger effect = lower value 1.01 | locus YDR335W, strain msn5, stronger effect = lower value 1.02 | locus YDR363W, strain ESC2, stronger effect = lower value 0.997 | locus YDR388W, stronger effect = lower value 0.992 | locus YDR392W, strain spt3, stronger effect = lower value 0.91 | locus YDR502C, strain sam2, stronger effect = lower value 1.01 | locus YEL003W, strain gim4, stronger effect = lower value 1.02 | locus YEL037C, strain rad23, stronger effect = lower value 1.01 | locus YEL061C, strain CIN8 (second series), stronger effect = lower value 1.01 | locus YEL061C, strain CIN8, stronger effect = lower value 1.01 | locus YER002W, strain NOP16, stronger effect = lower value 0.983 | locus YER015W, strain faa2, stronger effect = lower value 1.01 | locus YER016W, strain bim1, stronger effect = lower value 0.991 | locus YER110C, stronger effect = lower value 0.999 | locus YER111C, strain swi4, stronger effect = lower value 1.01 | locus YER155C, strain BEM2 (second series), stronger effect = lower value 1.05 | locus YER155C, strain BEM2, stronger effect = lower value 1.01 | locus YER167W, strain BCK2, stronger effect = lower value 1.01 | locus YFR010W, strain ubp6, stronger effect = lower value 1.01 | locus YGL078C, strain dbp3, stronger effect = lower value 0.994 | locus YGL086W, strain mad1, stronger effect = lower value 0.991 | locus YGL167C, strain pmr1, stronger effect = lower value 1.02 | locus YGL173C, strain kem1, stronger effect = lower value 1.02 | locus YGL227W, strain vid30, stronger effect = lower value 1.01 | locus YGL240W, strain doc1, stronger effect = lower value 1.06 | locus YGL248W, strain PDE1, stronger effect = lower value 0.992 | locus YGL253W, strain hxk2, stronger effect = lower value 0.996 | locus YGR135W, strain pre9, stronger effect = lower value 0.986 | locus YGR252W, strain gcn5, stronger effect = lower value 0.94 | locus YHR013C, strain ard1, stronger effect = lower value 0.984 | locus YHR027C, strain rpn1, stronger effect = lower value 0.999 | locus YHR030C, strain SLT2, stronger effect = lower value 1.01 and 1.02 | locus YHR079C, strain IRE1 (second series), stronger effect = lower value 1 | locus YHR079C, strain IRE1, stronger effect = lower value 1.01 | locus YHR094C, strain hxt1, stronger effect = lower value 0.995 | locus YHR129C, strain ARP1, stronger effect = lower value 1.01 | locus YHR142W, strain chs7, stronger effect = lower value 0.993 | locus YHR200W, strain rpn10, stronger effect = lower value 1.01 | locus YIL066C, strain RNR3, stronger effect = lower value 1.01 | locus YIL073C, strain SPO22, stronger effect = lower value 0.964 | locus YIL125W, strain kgd1, stronger effect = lower value 1 | locus YIR030C, strain dcg1, stronger effect = lower value 0.999 | locus YJL092W, strain hpr5, stronger effect = lower value 1.01 | locus YJL095W, strain BCK1 (second series), stronger effect = lower value 1.01 | locus YJL095W, strain BCK1, stronger effect = lower value 0.979 and 1.02 | locus YJL115W, strain asf1, stronger effect = lower value 0.999 | locus YJL129C, strain trk1, stronger effect = lower value 1.04 | locus YJL134W, strain LCB3, stronger effect = lower value 1 | locus YJL154C, strain vps35, stronger effect = lower value 1.01 | locus YJL164C, strain tpk1, stronger effect = lower value 0.984 | locus YJL166W, strain qcr8, stronger effect = lower value 1.06 | locus YJL168C, strain set2, stronger effect = lower value 1 | locus YJL187C, strain SWE1 (second series), stronger effect = lower value 0.998 | locus YJR043C, strain POL32, stronger effect = lower value 1.01 | locus YJR066W, strain TOR1, stronger effect = lower value 0.98 | locus YJR075W, strain HOC1, stronger effect = lower value 0.968
